Consider 47 molecules from PubChem BioAssay AID2685 (National Center for Advancing Translational Sciences (NCATS), 2010).

Molecules are shown by their SMILES. In all, about 320,000 compounds went through this assay and about 2,100 (0.66%) were called active. Not shown: some 53% with an inconclusive outcome. Calls follow the shape of the dose curve; as a rule, active = well fitted inhibition curve with a large enough effect in the signal ratio, with a control signal flat (not every such curve was filed as active); inconclusive = small, poorly fitted or top-dose-only effect, or effect the other way, or a change in a side signal; inactive = flat fitted curve, though single readings scatter; the % refers to the signal ratio. For the sample, actives were picked, then their nearest neighbours and some compounds at random.
Potency is read from the fitted curve at half-maximal effect.

The test can be described thus: qHTS Assay for Lipid Storage Modulators in Drosophila S3 Cells.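 As to cell number change: cells counted by Cell Tracker Red CMTPX staining in the red channel.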 As to lipid storage change, negative = inhibition: % is scaled to controls: 0 for no effect and ±100 for the full control effect. Conditions: BODIPY lipid droplet fluorescence, 18-24 h, cells fed with added oleic acid; cell number change: measured here: cell count max response; series mostly up to 46.1 µM; lipid storage change, negative = inhibition: at the top concentration. The procedure, abridged: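 Drosophila S3 cells got compounds at several concentrations plus oleic acid (400 uM solution). Laser-scanning cytometry with 488 nm excitation read lipid droplets at 500-530 nm and cells at 575-640 nm. Percent activity was relative to 20 uM Triacsin C.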
(In general: In qHTS, concentration-response curves come from the screen itself.)
Turning to `CSc1nc(C)c(Cl)c(C)c1C#N`, the “lipid storage change, negative = inhibition” value is 10.8% (inactive) and the cell number change is -6.02%.

As for `CC(C)(C)NC(=O)CCc1nnc(Cc2c[nH]c3ccccc23)o1`, the “lipid storage change, negative = inhibition” value is 21.4% (inactive) and the cell number change was -0.239%.

Consider `CC[n+]1c(/C=C/C=C/N(C(C)=O)c2ccccc2)sc2ccccc21`, for which the “lipid storage change, negative = inhibition” value was -11.3% (inactive) and the cell number change was 10.1%.

For the molecule `CC(C)Oc1ccc(N2CC(C(=O)Nc3ccc(N4CCOCC4)cc3)CC2=O)cc1` (stereo not drawn), the “lipid storage change, negative = inhibition” value is 7.42% (inactive) and the cell number change is 15.2%.

On to `Cn1ccs/c1=N\S(=O)(=O)c1ccc(F)cc1`, for which the result was inactive.

On to `O=[N+]([O-])c1ccc2c3n([n+]([O-])c2c1)CCN=C3c1ccc(Cl)cc1`, for which the “lipid storage change, negative = inhibition” value was 8.37% (inactive) and the cell number change was 12.6%.

On to `Cc1cccc(C)c1NC(=O)C(C)N1CCCC1` (stereo not drawn), for which the molecule was classed as inactive and the cell number change is 0.595%.

In the case of `CN(C)S(=O)(=O)N1CCN(C(=O)N2CCOCC2)CC1`, the Potency is 5.8 µM (active) and the cell number change was -2.73%.

For the molecule `O=C(Nc1ccc(Cl)c(S(=O)(=O)N2CCCCC2)c1)c1ccco1`, the Potency was 0.291 µM (active) and the cell number change was determined as 11.9%.

`COC(=O)c1ccc(COc2ccccc2/C=N/NS(=O)(=O)c2ccccc2)cc1`: the “lipid storage change, negative = inhibition” value is -8.74% (inactive) and the cell number change is -14.9%.

For the molecule `C/C(=N\N=C\c1cccc(F)c1)c1nnn(-c2nonc2N)c1C`, the “lipid storage change, negative = inhibition” value is 20.8% (inactive) and the cell number change was determined as -1.27%.

For `Cc1onc(-c2ccccc2)c1-c1ccnn1C(=O)NC(C)C`, the “lipid storage change, negative = inhibition” value was -0.97% (inactive) and the cell number change was 15.2%.

As to `Cn1c(SCC(=O)NCc2ccco2)nnc1-c1ccc(S(=O)(=O)N2CCOCC2)cc1`, the Potency is 5.8 µM (active) and the cell number change was -9.46%.

As for `CCN(CC)CCCN1C(=O)C(O)=C(C(=O)c2sc(C)nc2C)C1c1ccc(C)o1` (stereo not drawn), the “lipid storage change, negative = inhibition” value is 0.201% (inactive) and the cell number change is 0.178%.

With `COc1cc([N+](=O)[O-])ccc1NC(=O)CC1SC(=Nc2ccc(F)cc2)N(CCC2=CCCCC2)C1=O` (stereo not drawn), the Potency is 23.1 µM (active) and the cell number change is -22.5%.

`Cc1ccc(OCC(=O)NNC(=O)c2cccnc2)cc1C`: the “lipid storage change, negative = inhibition” value is -5.08% (inactive) and the cell number change worked out at 0.125%.

In the case of `Cc1ccc(SC(C)C(=O)Nc2c(C)n(C)n(-c3ccccc3)c2=O)cc1` (stereo not drawn), the result was inactive.

On to `N#CC(C(=O)O)=C1CCCC1`, for which the Potency is 23.1 µM (active) and the cell number change is -10.5%.

As to `COc1ccccc1NS(=O)(=O)c1cccc(C(=O)N2CCN(C/C=C/c3ccccc3)CC2)c1`, the “lipid storage change, negative = inhibition” value was -18.7% (inactive) and the cell number change is -3.91%.

In the case of `CC(C)(C)n1nc2c(c1NC(=O)c1ccco1)CS(=O)C2` (stereo not drawn), the Potency is 29.1 µM (active) and the cell number change is -3.33%.

As for `Cn1cncc1C#Cc1ccc2cc(CCO)oc(=O)c2c1`, the Potency is 1.3 µM (active) and the cell number change was 17.2%.

In the case of `O=C(NCN1CCc2ccccc2C1)c1ccccc1`, the molecule was called inactive and the cell number change was 0.788%.

Consider `CCOc1ccc(-c2nnn(CC(=O)NCc3cccs3)n2)cc1`, for which the “lipid storage change, negative = inhibition” value was 7.4% (inactive) and the cell number change was -5.47%.

Regarding `CCC(C)[C@@H](N)C(=O)N/N=C/c1cccc2nccnc12` (stereo partly drawn), the “lipid storage change, negative = inhibition” value was -5.79% (inactive) and the cell number change is -7.62%.

Regarding `Cn1nnnc1SCC(=O)Nc1ccc(Cl)c(S(=O)(=O)N2CCOCC2)c1`, the “lipid storage change, negative = inhibition” value was -1.86% (inactive) and the cell number change was 21.3%.

On to `CN(C)S(=O)(=O)c1ccc(C(=O)NCCSc2ccc(Br)cc2)cc1`, for which the “lipid storage change, negative = inhibition” value was 19% (inactive) and the cell number change is 20%.

On to `O=C(COC(=O)c1cccc(S(=O)(=O)N2CCOCC2)c1)Nc1ncc(C(F)(F)F)cc1Cl`, for which the Potency was 23.1 µM (active) and the cell number change is -11.5%.

With `COC(=O)/C=C1\NCCNC1=O`, the “lipid storage change, negative = inhibition” value is -11.5% (inactive) and the cell number change was 9.92%.

For `N#C/C(=C\c1c(N2CCCCCC2)nc2ccccn2c1=O)C(N)=O`, the molecule was classed as inactive and the cell number change was determined as 22.6%.

`CN1/C(=C/C=C(/C#N)C(N)=O)C(C)(C)c2ccccc21`: the “lipid storage change, negative = inhibition” value is -1.55% (inactive) and the cell number change is 13.2%.

For the molecule `CS(=O)(=O)c1ccc(C(=O)NCc2ccc(F)cc2)cc1`, the “lipid storage change, negative = inhibition” value is 1.05% (inactive) and the cell number change is 23%.

On to `CCOc1ccccc1-n1c(SCC(=O)N2CCOCC2)nnc1-c1ccccn1`, for which the “lipid storage change, negative = inhibition” value was 3.34% (inactive) and the cell number change came out at 1.75%.

In the case of `COc1ccc(C2(C(=O)NCc3ccccc3Cl)CCOCC2)cc1OC`, the molecule was classed as inactive and the cell number change was -6.59%.

With `COc1ccc(S(=O)(=O)NCC2CCCN(C(=O)C=C(C)C)C2)cc1` (stereo not drawn), the “lipid storage change, negative = inhibition” value was 0.395% (inactive) and the cell number change worked out at -5.61%.

Take `O=C(CN1C(=O)c2ccccc2C1=O)OCCOCCN=C1NS(=O)(=O)c2ccccc21`: the “lipid storage change, negative = inhibition” value is 10.3% (inactive) and the cell number change was 10.2%.

As to `Cc1ccccc1CN1C[C@@H]2C[C@@H](c3cnc(N4CCOCC4)s3)N3CCC[C@@]23C1=O`, the “lipid storage change, negative = inhibition” value is -17.2% (inactive) and the cell number change was 3.26%.

Consider `CC(=O)c1ccc(N(CC(=O)NC2CCCCC2)C(=O)c2csnn2)cc1`, for which the “lipid storage change, negative = inhibition” value was -2.57% (inactive) and the cell number change is -0.427%.

In the case of `O=C(c1ccc(F)cc1)N1CCN(S(=O)(=O)c2ccc(Br)cc2)CC1`, the molecule was classed as inactive.

For the molecule `CC(=O)Nc1cccc(C(=O)Nc2cccc3ncccc23)c1`, the “lipid storage change, negative = inhibition” value is 34.5% (inactive) and the cell number change was -6.58%.

Regarding `COc1ccc(C(C(=O)NC2CCCC2)N(C(=O)c2ccco2)c2ccc3c(c2)OCO3)cc1OC` (stereo not drawn), the “lipid storage change, negative = inhibition” value was 17.5% (inactive).

Take `O=C(CSc1nnc2c(Cl)cc(C(F)(F)F)cn12)Nc1ccc2c(c1)OCO2`: the “lipid storage change, negative = inhibition” value was 18.7% (inactive) and the cell number change is -8.45%.

In the case of `O=C(Nc1nncs1)c1cccc(S(=O)(=O)N2CCOCC2)c1`, the Potency is 23.1 µM (active) and the cell number change is -2.32%.

`CSCC[C@H](NC(=O)Nc1cccc(C(F)(F)F)c1)C(=O)O`: the Potency is 14.6 µM (active) and the cell number change was -1.65%.

With `O=C(Cn1cc([N+](=O)[O-])cn1)Nc1nc2ccccc2s1`, the molecule was called inactive.

On to `CCCCCOC(=O)c1ccccc1C(=O)O`, for which the “lipid storage change, negative = inhibition” value is 22.4% (inactive) and the cell number change is 16.1%.

In the case of `O=c1[nH]c(/C=C/c2cccc3ccccc23)nc2ccccc12`, the “lipid storage change, negative = inhibition” value was -10.1% (inactive) and the cell number change was 1.01%.

With `O=C(COC(=O)CNC(=O)c1ccco1)Nc1ccc(Cl)cn1`, the molecule was called inactive.
